# Screening data as filed in PubChem.
# GPR151 activ – activators of human GPR151; Q8TDV0; PathHunter beta-arrestin GPR151 cells, luminescence; activation, % at 11.2 µM; actives 1% (n = 650,000); AID 1508602; in the data active = activation above about 4.9%;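 note: 0% = median of compound wells and 100% = cells with positive control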
# Target sequence (Q8TDV0 whole entry, looked up): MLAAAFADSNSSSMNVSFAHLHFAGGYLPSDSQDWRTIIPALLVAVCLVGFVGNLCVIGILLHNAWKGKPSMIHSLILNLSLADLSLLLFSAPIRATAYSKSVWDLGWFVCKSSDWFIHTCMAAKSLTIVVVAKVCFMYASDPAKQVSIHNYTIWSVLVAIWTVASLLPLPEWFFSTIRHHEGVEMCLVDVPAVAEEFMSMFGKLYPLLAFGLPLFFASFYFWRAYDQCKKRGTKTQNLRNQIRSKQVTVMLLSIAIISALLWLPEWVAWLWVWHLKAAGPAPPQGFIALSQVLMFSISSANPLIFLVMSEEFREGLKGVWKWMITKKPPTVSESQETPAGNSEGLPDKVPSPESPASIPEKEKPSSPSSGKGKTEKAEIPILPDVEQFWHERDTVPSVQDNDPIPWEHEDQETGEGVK
# MITF primary – inhibitors of human MITF | O75030 | AlphaScreen MITF homodimerization, bead proximity signal | inhibition, % at 2.6 µM | actives 0.91% (n = 650,000) | AID 1259374; in the data active = inhibition above about 50%;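 note: 0% = vehicle wells with protein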
# FBW7 act – activators of human E3 ligase FBW7. actives 0.13% (n = 650,000). AlphaScreen FBW7–phospho-cyclin E peptide binding, activator screen. normalized activity (activation), % at 26.1 µM; in the data active = normalized activity above about 1.9%;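 note: purified mutant Fbw7 with reduced substrate affinity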
# TEAD-YAP inh – TEAD-YAP interaction inhibition | HEK-TIYL cells, TEAD-Gal4/YAP UAS-luciferase luminescence | inhibition, % at 9.12 µM | actives 1.4% (n = 640,000); in the data active = inhibition above about 32%;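 note: 0% = median of test compound wells and 100% = reference inhibitor wells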
# * = called active by the depositor. Most compounds without a hit are left out; they make up all but 3.4% or so of the library.
SMILES,GPR151 activ,MITF primary,FBW7 act,TEAD-YAP inh
Cc1noc(C)c1S(=O)(=O)NCCN1CCC(Cc2ccccc2)CC1,0,20,0,8
COc1cc(C(=O)Nc2sc3c(c2C#N)CCC(C)C3)c(Br)c(OC)c1OC (stereo not drawn),0,4,0,34*
COc1ccc2[nH]c3c(=O)n(-c4ccc(C)c(C)c4)c(=O)[nH]c3c2c1,1,11,0,-12
Cc1ccc(CSc2nnc3nc(C)cc(C)n23)cc1,-1,-2,0,-10
CC(=O)c1cccc(N=Cc2ccc(OC(=O)c3ccccn3)cc2)c1,-2,20,0,-7
CN1C(=O)C(O)(CC(=O)c2ccc(F)cc2)c2ccccc21 (stereo not drawn),4,-6,0,1
COc1ccc(C(=O)NC(Nc2ccc(Cl)cc2)C(=O)c2ccccc2)cc1 (stereo not drawn),-2,-1,0,-7
Nc1ccc2oc(-c3ccc(F)cc3)nc2c1,-8,2,0,-2
CN(C)c1ccc(/C=N/NC(=O)c2[nH]ncc2Br)cc1,-8,-2,0,32*
Cc1onc(-c2ccccc2)c1C1=N/C(=C\c2cccc(Br)c2)C(=O)O1,-1,9,2.2*,1
NC(=O)c1ccccc1Nc1cc(NC(=O)Cc2ccc(F)c(F)c2)ncc1Cl,-1,10,0,83*
COCC(C)NC(=O)c1ccc(OC)cc1 (stereo not drawn),-1,11,1,4
CN(C(=O)C1CC1)c1ccccc1C(=O)NCc1ccccc1,-1,4,0,0
CCN(CC)CCNc1nc2cc(OC)c(OC)cc2c2nc(-c3ccccc3)nn12,0,9,0,54*
CCOc1ccc(N2C(=O)c3cccnc3C2O)cc1 (stereo not drawn),1,7,0,3
O=C(CN1CCC(c2ccncc2)CC1)Nc1nccs1,-1,-4,0,34*
O=[N+]([O-])c1ccc(N2N=C(c3ccccc3)CC2c2ccccc2)cc1 (stereo not drawn),-1,-1,0,-3
CCOC(=O)c1c(NC(=O)CN2CCN(CC)C(=O)C2=O)sc2c1CCCC2,0,11,1,44*
CC(C)n1cnc2c(Nc3ccccc3)nc(NCc3ccc4c(c3)OCO4)nc21,-3,15,0,-43
CC(=O)C1=C(c2ccccc2)N(C(C)=O)n2cnnc2S1,1,-5,0,16
Cc1ncn(-c2ccc(Nc3ncc4cccc(-c5ccccn5)c4n3)cc2)n1,0,22,0,42*
O=C(Cn1cnc2ccccc21)N1CCN(Cc2csc(-c3ccccc3)n2)CC1,1,21,0,46*
O=C(Nc1cccc(Cl)c1)C1C2C=CC3(O2)C1C(=O)N(Cc1cccs1)C3C(=O)NC1CCCCC1 (stereo not drawn),1,-1,0,-4
CC1(C)CC(=O)C(C(=S)Nc2ccc(F)cc2)=C(NCc2ccccc2)C1,1,17,0,4
c1ccc(CSc2nc3ccncc3[nH]2)cc1,-2,-11,0,57*
SMILES,GPR151 activ,MITF primary,FBW7 act,TEAD-YAP inh
O=S(=O)(c1cccc(S(=O)(=O)N2CCCCC2)c1)N1CCCCC1,2,11,0,-2
Fc1ccc(-n2ncc3c(N4CCOCC4)ncnc32)cc1,0,-21,0,77*
CC1=NN(c2nc3ccccc3s2)C(=O)/C1=C(\C)N(C)C,-10,5,0,43*
COC(=O)C/C=N/N=C1/NC(=O)/C(=C/C(=O)O)S1,1,57*,0,9
COc1ccc(C(=O)O/N=C(\N)c2ccncc2)c(OC)c1,-3,6,0,-79
O[C@@H]1[C@@H](O)C=C2CCN3Cc4cc5c(cc4[C@H]1C23)OCO5 (stereo partly drawn),1,23,0,82*
N#CC(NC(=O)c1ccc(Cl)cc1)=C(Cl)Cl,-1,32,1,37*
CC(C)N(Cc1nc(-c2ccccc2)no1)C(=O)c1ccccc1F,-1,13,1,11
Cc1cc(S(=O)(=O)N(C)C2CCCCC2)ccc1-n1cnnn1,-1,4,0,52*
OC(CNCC1CCCO1)COc1ccc(OCC(O)NCC2CCCO2)cc1 (stereo not drawn),-1,12,2.3*,6
Cc1cn(CC(=O)NCCCO)c(=O)[nH]c1=O,-2,-5,0,-7
CN(C)c1nc2nonc2nc1Nc1cccc(Cl)c1,2,2,0,75*
COC(=O)c1ccc(NC(=O)COC(=O)c2ccc(Cl)c(N)c2)cc1,0,11,0,10
COc1ccc2[nH]c(CN3CCC4(CC3)NC(=O)c3ccccc3O4)c(C)c2c1,-1,2,0,68*
O=[N+]([O-])c1c(Nc2ccc(Cl)cc2)cc(N2CCOCC2)c2nonc12,-2,6,0,8
O=C(CN1CCN(Cc2ccccc2Cl)CC1)N/N=C\c1c(O)ccc2ccccc12,2,24,0,74*
C=CCOC(=O)C1=C(C)Nc2c(c(=O)n(C)c(=O)n2C)C1c1ccc(N(CC)CC)cc1 (stereo not drawn),0,13,0,13
